From ChEMBL document CHEMBL1201862, “PubChem BioAssay data set” (2004)
The campaign covered roughly 400,000 compounds. About 2,100 (0.53%) were called active. Another 14% or so got no clear call; they are omitted. The sample holds actives, similar compounds and a random draw of the others, so the mix is not that of the screen. How the calls were made is not given here.

biological target: Ataxin-2 (Homo sapiens) (UniProt Q99700); experiment: qHTS for Inhibitors of ATXN expression.; type: functional
Sequence (Q99700 whole entry): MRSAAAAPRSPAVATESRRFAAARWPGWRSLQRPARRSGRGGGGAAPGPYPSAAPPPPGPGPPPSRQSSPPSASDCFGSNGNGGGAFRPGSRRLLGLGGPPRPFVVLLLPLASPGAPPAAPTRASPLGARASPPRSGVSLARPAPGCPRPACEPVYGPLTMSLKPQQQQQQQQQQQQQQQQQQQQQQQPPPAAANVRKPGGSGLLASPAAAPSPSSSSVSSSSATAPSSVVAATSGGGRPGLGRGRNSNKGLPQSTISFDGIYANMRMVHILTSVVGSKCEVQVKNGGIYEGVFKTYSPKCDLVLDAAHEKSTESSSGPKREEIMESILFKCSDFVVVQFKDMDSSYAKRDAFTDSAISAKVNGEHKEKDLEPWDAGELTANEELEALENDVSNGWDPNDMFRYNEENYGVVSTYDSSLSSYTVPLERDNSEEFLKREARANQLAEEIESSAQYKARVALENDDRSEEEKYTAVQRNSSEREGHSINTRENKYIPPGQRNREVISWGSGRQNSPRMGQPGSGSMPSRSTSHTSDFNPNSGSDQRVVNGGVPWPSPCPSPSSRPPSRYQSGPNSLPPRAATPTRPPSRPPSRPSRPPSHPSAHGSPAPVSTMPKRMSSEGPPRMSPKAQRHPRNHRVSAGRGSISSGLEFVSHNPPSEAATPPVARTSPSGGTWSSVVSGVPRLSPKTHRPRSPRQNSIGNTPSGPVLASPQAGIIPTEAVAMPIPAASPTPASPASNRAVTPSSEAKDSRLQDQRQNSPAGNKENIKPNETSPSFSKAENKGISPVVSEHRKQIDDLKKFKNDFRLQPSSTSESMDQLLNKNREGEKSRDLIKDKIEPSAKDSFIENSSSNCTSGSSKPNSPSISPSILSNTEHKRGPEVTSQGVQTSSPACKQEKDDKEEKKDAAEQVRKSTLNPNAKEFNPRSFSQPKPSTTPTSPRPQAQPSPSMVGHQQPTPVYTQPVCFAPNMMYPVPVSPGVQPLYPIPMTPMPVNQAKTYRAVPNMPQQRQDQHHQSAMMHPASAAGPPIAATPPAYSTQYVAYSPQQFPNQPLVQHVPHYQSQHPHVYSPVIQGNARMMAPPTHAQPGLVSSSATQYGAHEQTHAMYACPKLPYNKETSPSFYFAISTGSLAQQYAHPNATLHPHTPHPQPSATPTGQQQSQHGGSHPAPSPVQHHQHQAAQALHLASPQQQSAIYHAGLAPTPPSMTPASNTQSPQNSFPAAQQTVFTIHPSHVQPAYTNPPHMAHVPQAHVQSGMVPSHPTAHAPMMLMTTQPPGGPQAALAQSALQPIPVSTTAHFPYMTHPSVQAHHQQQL

Structure (SMILES)	Potency
Cc1cc(/C=N/NC(=O)Cn2c3ccccc3c(=O)c3ccccc32)c(C)n1-c1ccccc1	inactive
Fc1ccc(-n2cc(-c3ccccc3)c3c(S)ncnc32)cc1	39.8 µM (active)
C[C@H](c1ccccc1)N1C[C@@H](COCc2ccccc2)Oc2cc(N3CC[C@H](N(C)C)C3)ccc2S1(=O)=O	39.8 µM (active)
COc1cc(C)c2sc3ccccc3c(=O)c2c1NCCN(C)C	44.7 µM (active)
CC(=O)c1cnc(SCc2ccc(Cl)cc2)nc1C	inactive
CCCOC(=O)c1ccc(Oc2coc3c(CN(CC)CC)c(O)ccc3c2=O)cc1	inactive
O=C(CN1C(=O)NC2(CCCCC2)C1=O)Oc1ccc2c(C(F)(F)F)cc(=O)oc2c1	inactive
O=C(Nc1ccc2cccnc2c1)c1ccc(Br)cc1	inactive
COc1cccc(CNn2cnnc2)c1O	inactive
COC(=O)c1ccc(/C=N/Nc2nc(C)c(C)s2)cc1	inactive
CCOc1ccc(S(=O)(=O)Nc2cc(S(=O)(=O)N3CCOCC3)ccc2OC)cc1	inactive
CC(C)N1CCC(N2CCN(Cc3cccc4nonc34)CC2CCO)CC1 (stereo unspecified)	inactive
O=C(COC(=O)c1cccnc1O)Nc1ccc(N2CCCCC2)cc1	inactive
CN1CCc2c(sc(NC(=O)c3ccc(S(=O)(=O)N4CCCCCC4)cc3)c2C(N)=O)C1	inactive
CC1CCc2cc(F)ccc2N1C(=O)CSc1n[nH]c2c3cc(F)ccc3nc-2n1 (stereo unspecified)	22.4 µM (active)
COc1ccc(CCNC(=O)c2ccc(CSc3ccccc3)o2)cc1	inactive
N#CC1=C(c2ccccc2)/C(=C/c2ccccc2)OC1=O	22.4 µM (active)
CCCn1c(=O)c(C(=O)Nc2ncccc2O)c(O)c2ccccc21	inactive
CCOC(=O)CSC1=N/C(=C/c2ccc(-n3cncn3)cc2)C(=O)N1C(C)=O	inactive
Brc1cccc(OCCN2CCc3ccccc3C2)c1	inactive
COc1cc(CNCCCN2CCOCC2)cc(Br)c1OCc1ccc(Cl)cc1	33.6 µM (active)
Cc1ccc2nc(Cn3cc(C(F)(F)F)cc(Cl)c3=O)cc(=O)n2c1	inactive
Cc1cccn2c(=O)c3cc(C(=O)NCc4cccnc4)c(=N)n(CC4CCCO4)c3nc12 (stereo unspecified)	inactive
CC(C)Cc1ccc(C(C)CC2=CCC(CN(C)C)C2=O)cc1 (stereo unspecified)	22.4 µM (active)
CCOC(=O)C1(Cc2cccc(F)c2)CCN(Cc2cn(CC)nc2C)CC1	inactive
O=C(Nc1nccs1)c1ccc(-c2ccc([N+](=O)[O-])cc2)o1	inactive
